Measured values as given in ChEMBL document CHEMBL2218924, “A broad activity screen in support of a chemogenomic map for kinase signalling research and drug discovery” (Biochem J, 2013).

Target: Protein kinase C eta type (Homo sapiens) (UniProt P24723)
Settings: at 1 µM

Sequence of Protein kinase C eta type (Homo sapiens) (P24723 whole entry): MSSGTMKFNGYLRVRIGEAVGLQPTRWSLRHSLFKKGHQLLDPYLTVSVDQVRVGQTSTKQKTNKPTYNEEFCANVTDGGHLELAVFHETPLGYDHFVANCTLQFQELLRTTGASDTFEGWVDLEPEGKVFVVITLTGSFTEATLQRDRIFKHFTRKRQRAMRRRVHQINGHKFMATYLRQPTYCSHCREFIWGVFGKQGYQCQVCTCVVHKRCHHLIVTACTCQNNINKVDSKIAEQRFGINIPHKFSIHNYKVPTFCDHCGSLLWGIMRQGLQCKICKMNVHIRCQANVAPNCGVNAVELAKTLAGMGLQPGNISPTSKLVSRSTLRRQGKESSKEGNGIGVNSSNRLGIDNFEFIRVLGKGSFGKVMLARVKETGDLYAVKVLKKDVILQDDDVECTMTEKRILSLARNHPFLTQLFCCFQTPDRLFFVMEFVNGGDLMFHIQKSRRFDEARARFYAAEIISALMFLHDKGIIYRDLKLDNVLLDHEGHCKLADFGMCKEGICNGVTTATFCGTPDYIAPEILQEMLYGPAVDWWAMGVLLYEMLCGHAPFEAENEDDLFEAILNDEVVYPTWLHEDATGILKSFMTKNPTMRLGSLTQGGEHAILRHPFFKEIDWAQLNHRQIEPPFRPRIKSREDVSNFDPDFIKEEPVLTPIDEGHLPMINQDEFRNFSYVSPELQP

SMILES | residual activity [%]
Nc1n[nH]c2nc3ccccc3nc12 | 89
CCCC(=O)Oc1ccc2[nH]c(C(=O)c3cc4ccccc4[nH]3)cc2c1 | 102
CC(C)[C@H](CO)Nc1nc(Nc2cc(N)cc(Cl)c2)c2ncn(C(C)C)c2n1 | 97
O=C(c1ccccc1)c1ccc(N2CCOCC2)cc1O | 116
COc1cc2nccc(Oc3ccc(NC(=S)NC(=O)c4ccccc4C)cc3)c2cc1OC | 98
O=S(=O)(c1cccc2cnccc12)N1CCCNCC1 | 80
O=C1NC(=O)C(c2c[nH]c3ccccc23)=C1c1c[nH]c2ccccc12 | 68
Nc1ncnc2c1c(-c1ccc(Oc3ccccc3)cc1)cn2C1CCCC1 | 95
N#Cc1c(NC(=O)c2cccc3ccccc23)sc2c1CCCC2 | 91
COc1cc2ncnc(Nc3cccc(Cl)c3)c2cc1OC | 110
Nc1ncnc2c1cnn2-c1ccccc1 | 102
O=C1C(Cl)=C(N2C(=O)CCC2=O)C(=O)c2ccccc21 | 68
Nc1nccc(-c2c(-c3ccc(F)cc3)ncn2C2CCNCC2)n1 | 114
CCCCc1c(-c2ccc(O)cc2)[nH]c2nccnc12 | 96
O=C1NC(=O)c2c1c1c3ccccc3[nH]c1n1cncc21 | 85
CSc1nc(-c2ccc(F)cc2)c(-c2ccnc(NC(C)c3ccccc3)c2)[nH]1 (centres undefined) | 87

SMILES | residual activity [%]
CC(C)c1nn(-c2c(Cl)cccc2Cl)c2nc(Cc3ccc(OCCO)cc3)[nH]c(=O)c12 | 92
O=C1NC(=O)C(c2cn(CCCn3ccnc3)c3ccccc23)=C1Nc1ccccc1 | 15
COc1ccc2c(c1)c(C1=C(c3c[nH]c4ccccc34)C(=O)NC1=O)cn2CCCN(C)C | 10
O=c1cc(N2CCOCC2)oc2c1ccc1ccccc12 | 94
COc1cc2c(cc1OC)-c1n[nH]c(Nc3cccc(F)c3)c1C2 | 102
O=c1cc(N2CCNCC2)oc2c(-c3ccccc3)cccc12 | 99
Nc1ncnc2[nH]nc(Nc3ccc(F)cc3)c12 | 110
NC(=O)Nc1sc(-c2ccc(F)cc2)cc1C(N)=O | 74
O=C(O)/C=C/c1cc(Br)c(Br)c(Br)c1Br | 100
Cn1sc(=O)n(Cc2ccccc2)c1=O | 79
O=C1Nc2ccc(Cl)cc2/C1=C/c1cc(Cl)c(O)c(Cl)c1 | 95
CC(C)(C)n1nc(Cc2cccc3ccccc23)c2c(N)ncnc21 | 77
O=C1Cc2c([nH]c3ccc(Br)cc23)-c2ccccc2N1 | 72
COc1cc2nccc(Oc3ccc(NC(=O)Nc4cc(C)on4)c(Cl)c3)c2cc1OC | 96
NC(=O)c1ccc(-c2nc(-c3ccc4c(c3)OCCO4)c(-c3ccccn3)[nH]2)cc1 | 94
O=S(=O)(NCCNC/C=C/c1ccc(Br)cc1)c1cccc2cnccc12 | 66

Target: Protein kinase C eta type (Homo sapiens) (UniProt P24723)
Settings: at 10 µM

SMILES | residual activity [%]
Nc1n[nH]c2nc3ccccc3nc12 | 68
CCCC(=O)Oc1ccc2[nH]c(C(=O)c3cc4ccccc4[nH]3)cc2c1 | 81
CC(C)[C@H](CO)Nc1nc(Nc2cc(N)cc(Cl)c2)c2ncn(C(C)C)c2n1 | 99
O=C(c1ccccc1)c1ccc(N2CCOCC2)cc1O | 83
COc1cc2nccc(Oc3ccc(NC(=S)NC(=O)c4ccccc4C)cc3)c2cc1OC | 71
O=S(=O)(c1cccc2cnccc12)N1CCCNCC1 | 26
O=C1NC(=O)C(c2c[nH]c3ccccc23)=C1c1c[nH]c2ccccc12 | 17
Nc1ncnc2c1c(-c1ccc(Oc3ccccc3)cc1)cn2C1CCCC1 | 67
N#Cc1c(NC(=O)c2cccc3ccccc23)sc2c1CCCC2 | 92
COc1cc2ncnc(Nc3cccc(Cl)c3)c2cc1OC | 108
Nc1ncnc2c1cnn2-c1ccccc1 | 76
O=C1C(Cl)=C(N2C(=O)CCC2=O)C(=O)c2ccccc21 | 24
Nc1nccc(-c2c(-c3ccc(F)cc3)ncn2C2CCNCC2)n1 | 70
CCCCc1c(-c2ccc(O)cc2)[nH]c2nccnc12 | 77
O=C1NC(=O)c2c1c1c3ccccc3[nH]c1n1cncc21 | 81
CSc1nc(-c2ccc(F)cc2)c(-c2ccnc(NC(C)c3ccccc3)c2)[nH]1 (centres undefined) | 73

SMILES | residual activity [%]
CC(C)c1nn(-c2c(Cl)cccc2Cl)c2nc(Cc3ccc(OCCO)cc3)[nH]c(=O)c12 | 91
O=C1NC(=O)C(c2cn(CCCn3ccnc3)c3ccccc23)=C1Nc1ccccc1 | 2
COc1ccc2c(c1)c(C1=C(c3c[nH]c4ccccc34)C(=O)NC1=O)cn2CCCN(C)C | 2
O=c1cc(N2CCOCC2)oc2c1ccc1ccccc12 | 79
COc1cc2c(cc1OC)-c1n[nH]c(Nc3cccc(F)c3)c1C2 | 70
O=c1cc(N2CCNCC2)oc2c(-c3ccccc3)cccc12 | 82
Nc1ncnc2[nH]nc(Nc3ccc(F)cc3)c12 | 104
NC(=O)Nc1sc(-c2ccc(F)cc2)cc1C(N)=O | 60
O=C(O)/C=C/c1cc(Br)c(Br)c(Br)c1Br | 79
Cn1sc(=O)n(Cc2ccccc2)c1=O | 17
O=C1Nc2ccc(Cl)cc2/C1=C/c1cc(Cl)c(O)c(Cl)c1 | 79
CC(C)(C)n1nc(Cc2cccc3ccccc23)c2c(N)ncnc21 | 86
O=C1Cc2c([nH]c3ccc(Br)cc23)-c2ccccc2N1 | 94
COc1cc2nccc(Oc3ccc(NC(=O)Nc4cc(C)on4)c(Cl)c3)c2cc1OC | 79
NC(=O)c1ccc(-c2nc(-c3ccc4c(c3)OCCO4)c(-c3ccccn3)[nH]2)cc1 | 88
O=S(=O)(NCCNC/C=C/c1ccc(Br)cc1)c1cccc2cnccc12 | 15
